Screening results as filed in PubChem BioAssay.
Compounds with a hit are over-represented: about 1.8% of the library has one in this group of screens.
GRP78 ERSR act: inducers of ER stress response in human glioma cells. U87-MG GRP78 promoter luciferase reporter, 16 h. AID 602332. 420,000 compounds, 0.02% hits. Potency, µM, actives largely listed as activators; also: series mostly up to about 76 µM; nearly all actives have a fitted effect of over 35% in size
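Stably transfected U87-MG human glioma cells carrying a GRP78-based luminescent sensor were seeded at 1000 cells/well, pin-dosed with compounds and incubated 16 h. Luciferase reagent was then added, and end-point luminescence was read after 10 min at room temperature.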
MBNL1 CUG block: inhibitors of human MBNL1 binding to CUG repeat RNA; Potency, µM (highest dose often 57.5 µM), actives largely listed as inhibitors; TR-FRET MBNL1-His/biotin-(CUG)12 binding, 665/545 ratio; Q9NR56; 280,000 compounds, 0.036% hits; active = well fitted inhibition curve with a large enough effect in the signal ratio, with a control signal flat, not every such curve was filed as active; inconclusive = small, poorly fitted or top-dose-only effect, or effect the other way, or a change in a side signal; inactive = no such curve, though single readings can be large or run the other way; the % refers to the signal ratio
Target sequence (Q9NR56 whole entry, looked up): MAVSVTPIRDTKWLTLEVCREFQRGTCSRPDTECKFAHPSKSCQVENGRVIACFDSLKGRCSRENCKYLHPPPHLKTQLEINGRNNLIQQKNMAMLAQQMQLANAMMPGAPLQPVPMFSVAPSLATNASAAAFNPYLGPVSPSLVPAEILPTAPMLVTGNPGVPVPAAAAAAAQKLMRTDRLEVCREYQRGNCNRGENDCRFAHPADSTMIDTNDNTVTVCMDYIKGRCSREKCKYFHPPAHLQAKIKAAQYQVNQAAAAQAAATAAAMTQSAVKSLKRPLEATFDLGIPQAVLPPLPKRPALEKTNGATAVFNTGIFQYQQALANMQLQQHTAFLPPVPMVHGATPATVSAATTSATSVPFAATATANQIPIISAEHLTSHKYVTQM
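Ratiometric TR-FRET (665 over 545 nm, excitation 340 nm) tracks disruption of MBNL1-His/biotin-(CUG)12 complex after 60 min at room temperature, with compounds at 92 nM to 58 uM final.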
TCR activator: activates T cell receptor signaling. primary human leukocytes, anti-CD3, IL-2 HTRF, 48 h. Potency, µM (top dose mostly 9.22 µM), actives largely listed as activators. 330,000 tested, under 10 active. AID 504894
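Activity was scored as IL-2 release from primary human leukocytes given only a TCR signal (a-CD3 beads) plus compound for 48 hr. Detection used a two-antibody HTRF format read at 665nm.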
A-T KAP1 phos: potential ataxia-telangiectasia treatment. 320,000 compounds, 0.19% hits. Potency, µM (titrated, usually from 57.5 µM), hits mostly activators. AID 485349. F2112 A-T fibroblasts, KAP-1 phosphorylation AlphaLISA; neocarzinostatin DNA damage 30 min before lysis; also: nearly all actives have a fitted effect of over 45% in size
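ATM-like activity read as KAP-1 phosphorylation via AlphaLISA donor/acceptor antibody pairs after lysis and 6 hr at 25C. Cells were ATM-null patient fibroblasts (F2112, hTERT), dosed 60 min, then exposed to the DSB inducer NCS for 30 min.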
ClpP mod: qHTS Assay for Activators of ClpP. ATP-dependent Clp protease proteolytic subunit (Bacillus subtilis (strain 168)), P80244. purified B. subtilis ClpP, FRET peptide cleavage, 20 min. 340,000 compounds, 1.9% hits. Potency, µM (doses to about 57.5 µM); active = well fitted falling curve with a large enough effect; inconclusive = small, poorly fitted or top-dose-only effect; inactive = no such curve, though single readings can be large or run the other way; also: the source files actives as falling curves though it sought activators and does not explain the sign; nearly all actives have a fitted effect of over 65% in size
Target sequence (P80244 whole entry, looked up): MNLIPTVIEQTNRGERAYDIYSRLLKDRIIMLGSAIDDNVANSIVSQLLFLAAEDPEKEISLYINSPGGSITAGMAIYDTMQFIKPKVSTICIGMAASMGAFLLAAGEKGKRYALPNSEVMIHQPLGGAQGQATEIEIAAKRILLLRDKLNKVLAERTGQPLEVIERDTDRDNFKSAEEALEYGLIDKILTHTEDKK
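Purified B. subtilis ClpP, 10 microg/mL final in Tris/HCl pH8 with KCl, BSA, glycerol and Tween-20, cleaved an Abz/nitrotyrosine-quenched decapeptide. Fluorescence (ex 320, em 430) was read at 0 and 20 min at room temperature. Delta was normalized to 5.8 microM ADEP and DMSO/no-enzyme controls.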
Mito fusion yeast: blocks mitochondrial division or promotes mitochondrial fusion. 320,000 compounds, 0.23% hits. S. cerevisiae fusion-defective mutant growth rescue, CellTiterGlo 48 h. Potency, µM (series often up to 46.1 µM), hits mostly activators. AID 485298; also: nearly all actives have a fitted effect of over 45% in size
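Yeast fusion mutant, YPEG (non-fermentable carbon), compound, 48 h at 37C non-permissive; CellTiterGlo added, 10 min RT, luminescence read. Rescued growth = division inhibition.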
Numbers stand for hits; . = inactive; ? = inconclusive; / = no result shown; ! = not active in a repeat; [ ] = remark or other dose. Unless noted, calls follow the shape of the dose curve; as a rule, active = well fitted curve in the direction sought with a large enough effect; inconclusive = small, poorly fitted or top-dose-only effect, or another doubt; inactive = no such curve, though single readings can be large; an effect the other way counts as inactive or inconclusive.

SMILES | GRP78 ERSR act | MBNL1 CUG block | TCR activator | A-T KAP1 phos | ClpP mod | Mito fusion yeast
Nc1nc2[nH]cc(CCc3ccc(C(=O)NC(CCC(=O)O)C(=O)O)cc3)c2c(=O)[nH]1 (stereo unspecified) | . | / | / | / | / | /
Cc1ccc2nc(SC(C)C(=O)NC3CCCc4ccccc43)[nH]c2c1 (stereo unspecified) | . | ? | . | . | 25µM | .
CCOC(=O)c1cc(=O)n2[nH]c(-c3ccc(C)cc3)cc2n1 | . | . | . | . | ? | .
COc1ccc(/C=C(\C#N)C(=O)N2CCOCC2)cc1Br | . | . | . | . | 25µM | .
COc1ccc(CN2CCCC(n3cc(C(=O)NC4CCCC4)nn3)C2)c(O)c1 (stereo unspecified) | . | / | / | / | / | /
CCOc1ccc(N2CC(C(=O)Nc3ccc(S(=O)(=O)N4CCCC4)cc3)CC2=O)cc1 (stereo unspecified) | . | . | . | . | / | .
O=C(CN1CCCCC1)Nc1ccc(NC(=O)c2ccc(Cl)cc2)cc1Cl | . | . | / | . | 14µM | .
OC(COc1ccc(Cl)cc1)CN1C2=NCCCN2c2ccccc21 (stereo unspecified) | . | . | . | . | 22.4µM | .
CCCCn1c(N)c(N(CCC(C)C)C(=O)c2ccccc2-n2cnnn2)c(=O)[nH]c1=O | . | / | . | . | 28.2µM | .
COc1ccc(-c2ccc(OC)c(C3C4C=CCCC4(C)C(=O)N3Cc3ccccc3)c2)cc1OC (stereo unspecified) | . | / | / | / | / | /
COc1ccc(-c2ccc(C)cc2)cc1C1C2C=CCC(C)C2C(=O)N1Cc1ccccc1 (stereo unspecified) | . | / | / | / | / | /
Cc1cc(C)n(-c2ccc([N+](=O)[O-])cc2-c2nn[nH]n2)n1 | . | ? | . | . | / | .
COc1cccc(CNC(=O)c2c(OC)cc(=O)n3c2CCN(C(=O)c2ccc(C)s2)CC3)c1 | . | / | / | / | / | /
Cc1ccc(-c2nc3ncccc3o2)cc1NC(=O)COc1ccccc1 | . | . | / | / | 31.6µM | .
Cc1ccc(-c2ccnc(-n3ncc(C(=O)N(C)CC4CCCN(C)C4)c3C)n2)o1 (stereo unspecified) | . | / | / | / | / | /
COc1nc(-c2ccc(C)cc2)ccc1-c1noc(-c2ccco2)n1 | . | . | . | . | 28.2µM | .
CCN1CCN(CCCNC(=O)Cn2c(-c3cccs3)cc3cc(F)ccc32)CC1 | . | / | / | / | 18µM | /
O=C(Nc1cc(Cl)cc2c1[nH]c1cnccc12)c1cccnc1 | . | / | / | / | / | /
COc1cccc(CNc2ncnc3sc(C(=O)N4CC5CCC4C5)c(C)c23)c1OC (stereo unspecified) | . | / | / | / | / | /
O=C([C@@H]1C[C@@H](Sc2nc3ccccc3[nH]2)CN1Cc1ccc(Cl)cc1)N1CCN(c2ccccc2F)CC1 | . | / | / | / | / | /
COc1ccc2cc(/C=N/NC(=O)c3ccc(CN(c4cccc(Cl)c4Cl)S(C)(=O)=O)cc3)c(Cl)nc2c1 | . | . | . | . | 17.8µM | .
O=C(Nc1cccc(Nc2ccccc2)c1)c1cnn2c1NC(=C1CC1)C=C2C(F)F | . | / | / | / | . | /
Cc1ccc(NC(=O)CN2CCN(S(=O)(=O)c3cccs3)CC2)cc1S(=O)(=O)N(C)C | . | . | . | . | 32µM | .
CC(C)Cn1cc(C(=O)N2CCN(c3ccccn3)CC2)c2c3ccccc3n(C)c2c1=O | . | . | . | . | 16µM | .
Cc1ccc2nc(-c3ccc(NC(=O)COC(=O)c4ccc([N+](=O)[O-])o4)cc3)sc2c1 | . | . | . | . | 28.2µM | .
SMILES | GRP78 ERSR act | MBNL1 CUG block | TCR activator | A-T KAP1 phos | ClpP mod | Mito fusion yeast
O=C(NCC1Cc2cccc(-c3nccs3)c2O1)c1ccnc(Cl)c1 (stereo unspecified) | . | / | / | / | / | /
CCOC(=O)Cc1csc(NC(=O)c2cc(C)c(C)s2)n1 | . | / | . | . | 28µM | .
Cc1cc(NCCN(C)C)n2nc(-c3cccs3)cc2n1 | . | . | . | . | 28µM | .
Cc1cc(N2CCCCC2)nc2ccc(NC(=O)CCC(=O)NCCC(C)C)cc12 | . | . | . | . | 16µM | .
Cc1cccc(C(=O)NCc2ccc(S(N)(=O)=O)cc2)c1[N+](=O)[O-] | . | / | . | . | 28µM | .
CCNc1ccc(C(=O)O)cc1N | . | . | . | . | 25µM | .
CCCNC(=O)Nc1nc2ccccc2s1 | . | . | . | . | . | .
COC(=O)C1=CN(C(C)c2ccccc2)C=C(C(=O)OC)C1c1cc(OC)c(OC)c(OC)c1 (stereo unspecified) | . | . | . | 7.1µM | / | .
Cc1ccc(S(=O)(=O)N2CCOCC2)cc1C(=O)Nc1nc(-c2cccnc2)cs1 | . | . | . | . | . | .
CCc1ccc(S(=O)(=O)c2cn(Cc3ccccc3)c3cc(N4CCCC4)c(F)cc3c2=O)cc1 | . | / | / | / | 2.82µM | /
COc1ccc(C2c3ccc4ccccc4c3Oc3ncn(CCCO)c(=N)c32)cc1OC (stereo unspecified) | . | . | . | 39.8µM | / | .
C=CCn1c(SCC(=O)Nc2ccc(-c3nc4ccc(C)cc4s3)cc2)nnc1-c1ccccc1 | . | ? | . | . | 15.8µM | .
COc1ccc(OC)c(CNC(=O)c2ccc3nc(C(C)C)oc3c2)c1 | . | / | / | / | 32µM | /
CCOC(=O)C1CCCN(S(=O)(=O)c2ccc(C)cc2)C1 (stereo unspecified) | . | . | . | . | . | .
CCOc1ccccc1-c1n[nH]c(=S)o1 | . | . | . | . | ? | .
CCCCn1cc2c(c1-c1ccc(Br)cc1)c(=O)n(C)c(=O)n2C | . | / | / | / | . | /
CCC(C)NCC(=O)Nc1ccc(-c2nc3cc(NC(=O)CNC(C)CC)ccc3o2)cc1 (stereo unspecified) | . | . | . | . | 13µM | .
CCOc1cc(CNc2ccc(O)cc2)cc(Cl)c1OCc1ccccc1 | 12.6µM | / | / | / | . | /
CCOC(=O)N1CCN(C(=O)c2cccn3c(=O)c4cc(Br)ccc4nc23)CC1 | . | . | / | . | . | .
CCCCC[C@H](O)/C=C/C=C\C/C=C\C/C=C\CCCC(=O)O | . | / | / | / | / | /
Cc1ccccc1NC1=NC(=S)N(c2ccccc2)C12CCCCC2 | . | .[11.5 µM] | . | . | 28µM | .
CCc1nc2cc(C(=O)N(C)CC3CCCN(C)C3)cc(NC(=O)c3ccccc3OC)c2n1C (stereo unspecified) | . | / | / | / | / | /
Cc1c(O)ccc2c3c(c(=O)oc12)CCC(C)C3 (stereo unspecified) | . | . | . | . | 25µM | .
O=C(NCCc1nnc2n1CCN(Cc1ccccn1)CC2)c1ccc(F)cc1 | . | / | / | / | / | /
Cc1ccn2c(Nc3ccccc3)c(-c3c[nH]c4ccccc34)nc2c1 | . | / | / | / | . | /
Cc1c(C(=O)NCc2cccc(F)c2)sc2ncnc(NCC3CCCO3)c12 (stereo unspecified) | . | / | / | / | / | /
